Laboratory results: PubChem BioAssay AID1159580 (chemical genetic matrix, 2015)
Out of some 5,500 compounds screened, about 2,000 (36%) were called active. Roughly 18% stayed inconclusive and do not appear here. No stated cut-off is given here; in the data, active means normalized growth mostly below about 0.91 (no sharp cut-off); inconclusive means no clear call, values can overlap the other calls; inactive means mostly above about 0.92. Some of the results follow.

Assay: chemical genetic growth profiling, strain panel (AID 1159580);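 further: tested at 20 µM; growth read once vehicle control cultures reached saturation at 30 °C; 1 = growth at the plate median or of vehicle wells; lower values mean less growth of the strain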
Settings: growth OD

Measured: normalized growth

CCCCCCCCCc1ccc(O)cc1
inactive: S. cerevisiae deletion strains, locus YKL068W, active compounds read low 0.964 | S. cerevisiae deletion strains, locus YOL012C, strain htz1 0.624 | S. cerevisiae deletion strains, locus YPR141C, strain kar3, active compounds read low 0.992
active: S. cerevisiae deletion strains, locus YJR075W, strain HOC1, active compounds read low 0.256 | S. cerevisiae deletion strains, locus YKL009W, strain mrt4, active compounds read low 0.616 | S. cerevisiae deletion strains, locus YKL085W, strain MDH1 (second series), active compounds read low 0.311 | S. cerevisiae deletion strains, locus YKL085W, strain MDH1, active compounds read low 0.311 | S. cerevisiae deletion strains, locus YKL160W, strain elf1, active compounds read low 0.0913 | S. cerevisiae deletion strains, locus YKL190W, strain CNB1, active compounds read low 0.139 | S. cerevisiae deletion strains, locus YKR001C, strain vps1, active compounds read low 0.352 | S. cerevisiae deletion strains, locus YKR026C, strain gcn3, active compounds read low 0.0658 | S. cerevisiae deletion strains, locus YKR091W, strain srl3, active compounds read low 0.0785 | S. cerevisiae deletion strains, locus YLL001W, strain dnm1, active compounds read low 0.0778 | S. cerevisiae deletion strains, locus YLL026W, active compounds read low 0.0571 | S. cerevisiae deletion strains, locus YLL041C, strain sdh2, active compounds read low 0.0651 | S. cerevisiae deletion strains, locus YLR027C, strain aat2, active compounds read low 0.0531 | S. cerevisiae deletion strains, locus YLR039C, strain RIC1, active compounds read low 0.106 | S. cerevisiae deletion strains, locus YLR058C, strain SHM2, active compounds read low 0.136 | S. cerevisiae deletion strains, locus YLR102C, strain apc9, active compounds read low 0.901 | S. cerevisiae deletion strains, locus YLR113W, strain HOG1, active compounds read low 0.117 | S. cerevisiae deletion strains, locus YLR221C, strain rsa3, active compounds read low 0.0526 | S. cerevisiae deletion strains, locus YLR258W, strain gsy2, active compounds read low 0.062 | S. cerevisiae deletion strains, locus YLR262C, strain YPT6 (second series), active compounds read low 0.0891 | S. cerevisiae deletion strains, locus YLR262C, strain YPT6, active compounds read low 0.139 | S. cerevisiae deletion strains, locus YLR268W, strain sec22, active compounds read low 0.74 | S. cerevisiae deletion strains, locus YLR320W, strain mms22, active compounds read low 0.071 | S. cerevisiae deletion strains, locus YLR330W, strain CHS5, active compounds read low 0.321 | S. cerevisiae deletion strains, locus YLR342W, strain FKS1 (second series), active compounds read low 0.102 | S. cerevisiae deletion strains, locus YLR342W, strain FKS1, active compounds read low 0.0664 | S. cerevisiae deletion strains, locus YLR357W, strain rsc2, active compounds read low 0.148 | S. cerevisiae deletion strains, locus YLR370C, strain arc18, active compounds read low 0.0667 | S. cerevisiae deletion strains, locus YLR371W, strain rom2, active compounds read low 0.622 | S. cerevisiae deletion strains, locus YLR384C, strain iki3, active compounds read low 0.0786 | S. cerevisiae deletion strains, locus YLR418C, strain cdc73, active compounds read low 0.323 | S. cerevisiae deletion strains, locus YML016C, strain PPZ1, active compounds read low 0.191 | S. cerevisiae deletion strains, locus YML032C, strain rad52, active compounds read low 0.497 | S. cerevisiae deletion strains, locus YML120C, strain ndi1, active compounds read low 0.0538 | S. cerevisiae deletion strains, locus YML124C, strain tub3, active compounds read low 0.908 | S. cerevisiae deletion strains, locus YMR058W, strain fet3, active compounds read low 0.0622 | S. cerevisiae deletion strains, locus YMR078C, strain ctf18, active compounds read low 0.611 | S. cerevisiae deletion strains, locus YMR125W, strain sto1, active compounds read low 0.0742 | S. cerevisiae deletion strains, locus YMR129W, active compounds read low 0.0704 | S. cerevisiae deletion strains, locus YMR205C, strain PFK2, active compounds read low 0.0794 | S. cerevisiae deletion strains, locus YMR223W, strain ubp8, active compounds read low 0.558 | S. cerevisiae deletion strains, locus YMR231W, strain pep5, active compounds read low 0.0903 | S. cerevisiae deletion strains, locus YMR263W, strain SAP30, active compounds read low 0.099 | S. cerevisiae deletion strains, locus YMR307W, strain GAS1, active compounds read low 0.121 | S. cerevisiae deletion strains, locus YNL067W, strain RPL9B, active compounds read low 0.254 | S. cerevisiae deletion strains, locus YNL071W, strain lat1, active compounds read low 0.0615 | S. cerevisiae deletion strains, locus YNL128W, strain TEP1, active compounds read low 0.119 | S. cerevisiae deletion strains, locus YNL153C, strain GIM3, active compounds read low 0.117 | S. cerevisiae deletion strains, locus YNL183C, strain NPR1, active compounds read low 0.00185 | S. cerevisiae deletion strains, locus YNL209W, strain ssb2, active compounds read low 0.0648 | S. cerevisiae deletion strains, locus YNL233W, strain BNI4, active compounds read low 0.0815 | S. cerevisiae deletion strains, locus YNL248C, strain rpa49, active compounds read low 0.076 | S. cerevisiae deletion strains, locus YNL250W, strain rad50, active compounds read low 0.734 | S. cerevisiae deletion strains, locus YNL271C, strain bni1, active compounds read low 0.749 | S. cerevisiae deletion strains, locus YNL298W, strain CLA4, active compounds read low 0.437 | S. cerevisiae deletion strains, locus YNL307C, strain MCK1, active compounds read low 0.292 | S. cerevisiae deletion strains, locus YNL322C, strain KRE1 (second series), active compounds read low 0.11 | S. cerevisiae deletion strains, locus YNL322C, strain KRE1, active compounds read low 0.167 | S. cerevisiae deletion strains, locus YNR049C, strain mso1, active compounds read low 0.0733 | S. cerevisiae deletion strains, locus YNR052C, strain pop2, active compounds read low 0.538 | S. cerevisiae deletion strains, locus YOL006C, strain TOP1, active compounds read low 0.217 | S. cerevisiae deletion strains, locus YOL147C, strain pex11, active compounds read low 0.444 | S. cerevisiae deletion strains, locus YOR001W, strain rrp6, active compounds read low 0.0626 | S. cerevisiae deletion strains, locus YOR061W, strain CKA2, active compounds read low 0.102 | S. cerevisiae deletion strains, locus YOR069W, strain VPS5, active compounds read low 0.217 | S. cerevisiae deletion strains, locus YOR070C, strain gyp1, active compounds read low 0.063 | S. cerevisiae deletion strains, locus YOR080W, strain dia2, active compounds read low 0.0669 | S. cerevisiae deletion strains, locus YOR083W, strain WHI5, active compounds read low 0.0608 | S. cerevisiae deletion strains, locus YOR106W, strain vam3, active compounds read low 0.0604 | S. cerevisiae deletion strains, locus YOR136W, strain idh2, active compounds read low 0.758 | S. cerevisiae deletion strains, locus YOR144C, strain elg1, active compounds read low 0.553 | S. cerevisiae deletion strains, locus YOR184W, strain ser1, active compounds read low 0.506 | S. cerevisiae deletion strains, locus YOR231W, strain MKK1, active compounds read low 0.101 | S. cerevisiae deletion strains, locus YOR265W, strain rbl2, active compounds read low 0.0564 | S. cerevisiae deletion strains, locus YOR270C, strain vph1, active compounds read low 0.102 | S. cerevisiae deletion strains, locus YOR290C, strain snf2, active compounds read low 0.0652 | S. cerevisiae deletion strains, locus YOR316C, strain cot1, active compounds read low 0.799 | S. cerevisiae deletion strains, locus YPL051W, strain arl3, active compounds read low 0.0626 | S. cerevisiae deletion strains, locus YPL055C, strain LGE1, active compounds read low 0.1 | S. cerevisiae deletion strains, locus YPL078C, strain atp4, active compounds read low 0.0621 | S. cerevisiae deletion strains, locus YPL106C, strain sse1, active compounds read low 0.0816 | S. cerevisiae deletion strains, locus YPL240C, strain hsp82, active compounds read low 0.0552 | S. cerevisiae deletion strains, locus YPL241C, strain CIN2, active compounds read low 0.219 | S. cerevisiae deletion strains, locus YPL256C, strain CLN2, active compounds read low 0.109 | S. cerevisiae deletion strains, locus YPR119W, strain clb2, active compounds read low 0.67 | S. cerevisiae deletion strains, locus YPR163C, strain tif3, active compounds read low 0.86 | S. cerevisiae deletion strains, locus YPR167C, strain met16, active compounds read low 0.655 | S. cerevisiae deletion strains, strain wtn01, active compounds read low 0.813 | S. cerevisiae strains, strain wild type, active compounds read low 0.112
